Measured values as given in the antibiotic and cytotoxicity screens of Wong et al. (2023).
Among all 39,000 compounds or so, about 3,300 (8.5%) were called active. The sample holds actives, similar compounds and a random draw of the others, so the mix is not that of the screen.

What follows are molecules tested on HepG2 (assay: cytotoxicity call (relative viability < 0.9)). Details: 10 µM.

Structure (SMILES)	cytotoxicity call
C[C@H](CO)N1C[C@H](C)[C@H](CN(C)C(=O)Nc2ccc(C(F)(F)F)cc2)Oc2ccc(NC(=O)CCCCCC(=O)Nc3ccccc3N)cc2C1=O	active
O=S1(=O)C[C@H](NCCO)[C@@H](O)C1	inactive
C[C@H](CO)N1C[C@H](C)[C@H](CN(C)C(=O)Nc2ccc(F)cc2)Oc2ccc(NS(C)(=O)=O)cc2CC1=O	inactive
C[C@@H]1CN([C@@H](C)CO)S(=O)(=O)c2ccc(-c3cccnc3)cc2O[C@H]1CN(C)C(=O)c1cccc(F)c1	inactive
Cc1ccc(S(=O)(=O)Nc2ccc3c(c2)C(=O)N([C@@H](C)CO)C[C@H](C)[C@H](CN(C)C(=O)Nc2cccc4ccccc24)OCCCC[C@@H](C)O3)cc1	inactive
C[C@H]1CCCCO[C@@H](CN(C)C(=O)Nc2ccccc2)[C@@H](C)CN([C@@H](C)CO)C(=O)c2cc(NC(=O)Nc3ccccc3)ccc2O1	inactive
C[C@H]1CN([C@@H](C)CO)C(=O)c2cc(NC(=O)Nc3cccc4ccccc34)ccc2O[C@H]1CN(C)Cc1ccc(C(=O)O)cc1	inactive
CCCNc1nc(=O)c(C)n[nH]1	inactive
C[C@H]1CN([C@@H](C)CO)C(=O)c2cc(NC(=O)Cc3ccccc3)ccc2O[C@H]1CN(C)S(=O)(=O)c1cccs1	inactive
CCC(=O)O[C@H]1[C@@H]2CC3=C4CC(=O)O[C@@H](c5ccoc5)[C@]4(C)CC[C@@H]3[C@@](C)(C2=O)[C@@H](CC(=O)OC)C1(C)C	inactive
COc1ccc2c3c(n(c2c1)C)[C@H](CO)N(C[C@]13CCN(CC1)C(=O)c1ccncc1)C(=O)C1CCOCC1	inactive
Cc1noc(C)c1NC(=O)Nc1ccc2c(c1)CC(=O)N([C@@H](C)CO)C[C@H](C)[C@@H](CN(C)C(=O)NC(C)C)O2	inactive
CNC(=N)NCCC[C@@H](N)C(=O)O	inactive
N=C(N=C(N)N)Nc1ccccc1	inactive
C[C@H]1CN([C@@H](C)CO)C(=O)c2cc(NC(=O)Cn3cnnn3)ccc2O[C@@H]1CN(C)Cc1ccc2c(c1)OCO2	inactive
CCCCCCCCCCCCCCCC(=O)CCO	inactive
C[C@H]1CN([C@@H](C)CO)C(=O)Cc2cc(NC(=O)Nc3ccc4c(c3)OCO4)ccc2O[C@H]1CN(C)Cc1ccc(C(F)(F)F)cc1	active
CCN(CC)CCOc1ccc(C(=C(Cl)c2ccccc2)c2ccccc2)cc1.O=C(O)CC(O)(CC(=O)O)C(=O)O	active
C[C@@H]1CN([C@H](C)CO)C(=O)c2cc(NC(=O)Nc3ccc(C(F)(F)F)cc3)ccc2O[C@H]1CN(C)Cc1ccc(Cl)c(Cl)c1	active
O=C(O)C=CC(=O)O.OCCOCCN1CCN(C2=Nc3ccccc3Sc3ccccc32)CC1	inactive
CNCc1cc2ccccc2s1	inactive
C[C@@H]1CN([C@H](C)CO)C(=O)c2cc(NC(=O)Nc3ccc(C(F)(F)F)cc3)ccc2O[C@H]1CN(C)Cc1ccc(-c2ccccc2)cc1	active

Structure (SMILES)	cytotoxicity call
C[C@H]1CN([C@@H](C)CO)C(=O)c2cc(NC(=O)CCCN(C)C)ccc2O[C@H]1CN(C)Cc1ccccc1	inactive
CC(=O)c1cc2c(cc1O)OC(C)(C)C=C2	inactive
C[C@@H]1CCCCO[C@H](CN(C)C(=O)NC2CCCCC2)[C@H](C)CN([C@@H](C)CO)C(=O)c2cc(NS(=O)(=O)c3ccc(Cl)cc3)ccc2O1	inactive
COc1ccc(S(=O)(=O)N(C)C[C@H]2Oc3ccc(NC(=O)C4CC4)cc3CC(=O)N([C@@H](C)CO)C[C@@H]2C)cc1	inactive
C[C@@H]1CCCCO[C@H](CN(C)S(=O)(=O)c2ccc(F)cc2)[C@H](C)CN([C@H](C)CO)C(=O)c2cc(NC(=O)Nc3ccc(F)cc3)ccc2O1	active
C[C@@H]1CN([C@@H](C)CO)C(=O)c2cccc(NC(=O)c3cnccn3)c2O[C@@H]1CN(C)S(C)(=O)=O	inactive
C[C@@H]1CN([C@H](C)CO[Si](C)(C)C(C)(C)C)C(=O)c2cc(NC(=O)Nc3ccccc3)ccc2O[C@@H](C)CCCCO[C@H]1CN(C)S(=O)(=O)c1ccc(F)cc1	inactive
C[C@H](CO)N1C[C@H](C)[C@@H](CN(C)Cc2ccncc2)Oc2c(NC(=O)c3cnccn3)cccc2C1=O	inactive
C[C@@H]1CN([C@H](C)CO)C(=O)Cc2cc(NC(=O)CCN3CCOCC3)ccc2O[C@@H]1CN(C)CC1CC1	inactive
C[C@H](CO)N1C[C@H](C)[C@@H](CN(C)C(=O)NC2CCCCC2)Oc2ccc(NC(=O)Nc3ccc(C(F)(F)F)cc3)cc2C1=O	inactive
C[C@@H]1CCCCO[C@@H](CN(C)Cc2ccc(C(F)(F)F)cc2)[C@H](C)CN([C@H](C)CO)C(=O)c2cc(NC(=O)C3CCCCC3)ccc2O1	inactive
COc1ccccc1C#Cc1ccc2c(c1)O[C@H](CN(C)Cc1ccncc1)[C@@H](C)CN([C@@H](C)CO)S2(=O)=O	active
Cc1ccc(S(=O)(=O)N(C)C[C@@H]2Oc3cc(C#Cc4ccccc4)ccc3S(=O)(=O)N([C@H](C)CO)C[C@@H]2C)cc1	inactive
O=C1CC[C@@H](C(=O)O)N1	inactive
C[C@H]1CN([C@@H](C)CO)C(=O)Cc2cc(NC(=O)CCN3CCOCC3)ccc2O[C@H]1CN(C)Cc1ccc(C(=O)Nc2ccccc2N)cc1	inactive
CO[C@@H](CN(C)S(=O)(=O)c1ccc(Cl)cc1)[C@H](C)CN([C@@H](C)CO)S(=O)(=O)c1cccc(Cl)c1	inactive
COc1ccc(S(=O)(=O)Nc2ccc3c(c2)C(=O)N([C@H](C)CO)C[C@H](C)[C@H](CN(C)Cc2ccc(Cl)c(Cl)c2)OCCCC[C@@H](C)O3)cc1	active
Cc1cccc(S(=O)(=O)N2C[C@@H](O)COC[C@@H]3O[C@H](CC(=O)NCc4ccncn4)CC[C@H]32)c1	inactive
C[C@@H]1CCCCO[C@H](CN(C)Cc2ccccc2)[C@@H](C)CN([C@H](C)CO)C(=O)c2cc(NS(=O)(=O)c3ccc(Cl)cc3)ccc2O1	inactive
C[C@@H]1CCCCO[C@@H](CN(C)Cc2ccc(Cl)c(Cl)c2)[C@H](C)CN([C@H](C)CO)C(=O)c2cc(NC(=O)Nc3cccc4ccccc34)ccc2O1	inactive
CCN1CCN(CC(=O)Nc2ccc(-c3cccc4c(=O)cc(N5CCOCC5)oc34)c3sc4ccccc4c23)CC1	active
C[C@@H]1CN([C@@H](C)CO)C(=O)Cc2cc(NC(=O)Cc3ccccc3)ccc2O[C@H]1CN(C)Cc1ccc(Cl)c(Cl)c1	inactive
